“And” between values parts separate entries of the source, which are not always exact repeats. Equal entries are not always repeated. Results filed as inconclusive are left out. Values without a mark were called inactive. The source made the active and inactive calls. The call rests on the fitted dose curve; in most records, active means well fitted cell-killing curve with a large enough effect; inconclusive means small, poorly fitted or top-dose-only effect; inactive means flat fitted curve, though single readings scatter.
Assay: Cellular viability qHTS for adrenocortical cancer (ACC) cell line SW-13 (AID 1963989); further: nearly all actives have a fitted effect of over 65% in size;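 on activity (max response): cells grown in serum-free medium with ITS supplement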
Conditions: SW-13 ACC cells viability, CellTiter-Glo, 48 h; activity (max response): stronger effect = lower value
Source text: PI: Naris Nilubol, MD Surgical Oncology Program, National Cancer Institute (NCI) National Institute of Health (NIH), Bethesda, Maryland Adrenocortical cancer (ACC) is a rare malignancy with poor survival outcomes and few treatment options. Currently, mitotane is the only FDA-approved therapy for ACC. Although adjuvant radiation therapy is rarely utilized, it has the potential to improve survival in select cases. Through a quantitative high-throughput drug screen (qHTS), we identified auranofin (AF), a thioredoxin reductase (TXNRD) inhibitor, as a promising candidate drug. This study aims to evaluate whether AF can enhance the efficacy of radiation therapy in the treatment of ACC. Two human ACC cell lines, SW-13 and NCI-H295R, were screened using the National Center for Advancing Translational Sciences (NCATS) Pharmaceutical Collection (NPC) and the Mechanism Interrogation PlatE (MIPE) library (~4,991 compounds). CellTiter-Glo (Cat # G7570, Promega, Madison, WI) was utilized to measure cell viability. Described herein are the results of the corresponding viability assay.
PROTOCOL TABLE (as described by Inglese J, Shamu CE and Guy RK. 2007) SEQUENCE No. (e.g., 1, 2, 3, etc.); […] (e.g., Cells, Incubation, Reagent, etc.); VALUE; DESCRIPTION. 1; Cells; 5 uL; white, solid-bottom, 1536-well tissue-culture treated plates. 2; Time; overnight culture at 37C with 5% CO2. 3; Compounds and control; 23 nL; Kalypsis pin tool (Wako USA) equipped with a 1536-well pin head to transfer to the assay plates. 4; Time; 48 hours; 37C with 5% CO2. 5; Reagent; 4 uL; CellTiter-Glo luminescent substrate mix. 6; Time; 20 min at room temperature. 7; Detection; Luminescence; ViewLux plate reader NOTES (numbers refer to Sequence numbers above) 1. SW13 cells were harvested from a T175 flask and resuspended in ITS-supplemented DMEM serum-free medium at a concentration of 300 000 cells/mL. Then 5 uL of resuspended cells were dispensed into each well of white, solid-bottom, 1536-well tissue-culture-treated plates using a multidrop combi dispenser. The plates were covered with stainless steel gasket lids. 2-3. The plates were cultured overnight at 37C with 5% CO2. Twenty-three nL of compounds (eight selected concentrations from the NPC / MIPE) or positive control (10 mM stock of bortezomib) in DMSO was transferred to each well of the assay plate using a pin tool (Kalypsys, San Diego, CA, USA). The final concentration of the compounds in the 5 uL assay volume ranged from 0.5 nM to 46 uM. 4-6. After 48 hours of incubation at 37C and 5% CO2, 4 uL of CellTilter-Glo luminescent substrate mix (Promega, Madison, WI, USA) was added to each well. Then the plates were incubated for 20 minutes at room temperature. 7. After incubation, luminescence was measured using a ViewLux plate reader (PerkinElmer, Waltham, MA, USA) with a clear filter was used to measure the number of metabolically competent cells. To determine compound activity in the qHTS assay, the titration-response data for each sample was plotted and modeled by a four-parameter logistic fit yielding IC50 and efficacy (maximal response) values. […] REFERENCES: Inglese J, Shamu CE and Guy RK, Reporting data from high throughput screening of small molecule libraries, Nature Chemical Biology, 2007, 3(8): 438-441. doi.org/10.1038/nchembio0807-438.
In the case of `CCN(CC)CCNC(=O)COc1ccc(Cl)cc1`, the activity (max response) is reported as 6.48%. For `Nc1cc(=O)[nH]c(N)n1`, the activity (max response) was -6.62%. For `CCCS(=O)c1ccc2nc(NC(=O)OC)[nH]c2c1` (stereo not given), the Potency was 25.1 µM (active). With `C=CCNC1=C2CC(C)CC(OC)C(O)C(C)/C=C(\C)C(OC(N)=O)C(OC)/C=C/C=C(\C)C(=O)NC(=CC1=O)C2=O` (stereo not given) the Potency was 3.16 µM (active). In the case of `CO[C@@]1(NC(=O)CSC[C@@H](N)C(=O)O)C(=O)N2C(C(=O)O)=C(CSc3nnnn3C)CS[C@@H]21`, the activity (max response) is reported as -7.39%. For `Cc1c(CN2CCC(Nc3ncnc4sc(CC(F)(F)F)cc34)CC2)ccc2c1cc(C#N)n2Cc1cn[nH]c1`, the Potency was 4.47 µM (active). Molecule `COc1cc2c(cc1OC)C(=O)C(CC1CCN(Cc3ccccc3)CC1)C2` (stereo not given) has an activity (max response) of -16.2%. Molecule `CC(=O)O[C@H]1C[C@@H]2CC[C@@H]3[C@H](CC[C@@]4(C)[C@H]3C[C@H]([N+]3(C)CCCCC3)[C@@H]4OC(C)=O)[C@@]2(C)C[C@@H]1N1CCCCC1` has an activity (max response) of 0.69%. For `CCCCNc1c(C(=O)OCC)c(C)nc2c1cnn2CC`, the activity (max response) was -16.9%. With `COC(=O)Nc1nc2ccc(C(=O)C3CC3)cc2[nH]1` the Potency was 0.731 µM (active). For `Cc1c(CN2CCN(S(C)(=O)=O)CC2)sc2c(N3CCOCC3)nc(-c3cnc(N)nc3)nc12`, the Potency was 0.891 µM (active). For `Cc1cnc(Nc2cccc(CN3CCOCC3)c2)nc1Nc1cccc(S(=O)(=O)NC(C)(C)C)c1`, the activity (max response) was -8.11%. `COc1ccc(-c2c(C)nn3c(NCCN4CCOCC4)cc(C)nc23)cc1OC` gave an activity (max response) of 10.9%. For `O=C1C(=O)c2ccccc2C(O)=C1C1CCC(c2ccc(Cl)cc2)CC1` (stereo not given), the activity (max response) was 9.49%. With `C[C@@]12C(=O)OC(=O)[C@]1(C)[C@H]1CC[C@@H]2O1` the Potency was 15.8 µM (active). Work on `COc1ccc(Cl)cc1-c1cc(=O)[nH]c(=S)n1CC(N)=O` yielded an activity (max response) of -3.52%. `C=CCOc1cc(Cl)ccc1C(=O)NCCN(CC)CC` gave an activity (max response) of -0.164%. In the case of `N#Cc1ccc(COC[C@H]2O[C@@H](n3c(NCc4ccc(Cl)c(Cl)c4)nc4c(N)ncnc43)[C@H](O)[C@@H]2O)cc1`, the Potency is reported as 25.1 µM (active). Molecule `CC(=O)CC/C=C(\C)CC/C=C(\C)CC/C=C(\C)CCC=C(C)C` has an activity (max response) of 9.79%. `CCOC(=O)COc1ccc2c(C)c(CCN(CC)CC)c(=O)oc2c1Cl` showed an activity (max response) of 0.298%. `CNC1(C)C2CCC(C2)C1(C)C` (stereo not given) gave an activity (max response) of -10.9%. With `O=C1NC(=O)C(c2c[nH]c3ccccc23)=C1c1c[nH]c2ccccc12` the Potency was 25.1 µM (active). For `COc1ccc(CCC(=O)Nc2nc3ccc(Cl)cc3s2)cc1OC`, the activity (max response) was -11.7%. Molecule `[2H]C([2H])([2H])C(O)([C@@H](C)/C=C/[C@@H](C)[C@H]1CC[C@H]2/C(=C/C=C3C[C@@H](O)C[C@H](O)C3)CCC[C@]12C)C([2H])([2H])[2H]` has an activity (max response) of -26.6%. In the case of `CCc1ccc(OCc2ccccc2C(=O)Nc2ccc3nc(C)cc(N)c3c2)cc1`, the Potency is reported as 5.01 µM (active). For `O=C(O)CCCCCC(=O)NN=C1CCCC1`, the activity (max response) was 2.29%. For `CC(C)(CO)n1cc(C(=O)c2cncc(NC(=O)Cc3ccc(Cl)cn3)c2)c2cnc(N)nc21`, the activity (max response) was -13.5%. In the case of `CC(C)C[C@H](NC(=O)[C@@H](O)[C@H](N)Cc1ccccc1)C(=O)O`, the activity (max response) is reported as 9.42%. `CNC(=O)Oc1ccc2c(c1)[C@]1(C)CCN(C)[C@@H]1N2C` showed an activity (max response) of 16.2%. With `CN(C)CCCN1c2ccccc2Sc2ccc(Cl)cc21` the Potency was 14.6 µM (active). `O=C(CO)[C@@H](O)[C@H](O)[C@@H](O)CO` gave an activity (max response) of 0.0107%. In the case of `Cc1ccc(C(=O)Nc2ccc(S(=O)(=O)O)c3cc(S(=O)(=O)O)cc(S(=O)(=O)O)c23)cc1NC(=O)c1cccc(NC(=O)Nc2cccc(C(=O)Nc3cc(C(=O)Nc4ccc(S(=O)(=O)O)c5cc(S(=O)(=O)O)cc(S(=O)(=O)O)c45)ccc3C)c2)c1`, the activity (max response) is reported as -19.9% and 5.07%. Work on `NC1(C(=O)N[C@@H](CCO)c2ccc(Cl)cc2)CCN(c2ncnc3[nH]ccc23)CC1` yielded an activity (max response) of -21.3%. For `C[C@@H]1CN(CC(=O)Nc2ccc3c(c2)Cc2cccc(-c4cc(=O)cc(N5CCOCC5)o4)c2S3)C[C@H](C)O1`, the Potency was 28.2 µM (active). With `N[C@@H](C(=O)N[C@@H]1C(=O)N2C(C(=O)O)=C(Cl)CS[C@H]12)c1ccccc1` the activity (max response) was 7.53%. With `COC1CCC(N2C(=O)CNc3ncc(-c4ccc(C(C)(C)O)nc4)nc32)CC1` (stereo not given) the Potency was 15.8 µM (active). `CCOc1ccc2nc(S(N)(=O)=O)sc2c1` gave an activity (max response) of -20.8%. Work on `CC(C)n1ncnc1-c1cn2c(n1)-c1ccc(O[C@@H](C)C(N)=O)cc1OCC2` yielded an activity (max response) of -4.9%. For `O=C(O)[C@@H]1CSCN1`, the activity (max response) was -7.21%. Work on `C[C@H](NC(=O)CCC(F)(F)F)C(=O)N[C@@H]1C(=O)N(CCO)c2ncccc2-c2ccccc21` yielded an activity (max response) of -28.7%.
On the % scale 0 is the no-effect control and ±100 the full control effect.
